From the supplement of paper PMC10849652 come the findings set out here.

The full data set covers some 7,900 targets. This sample favours those with a hit. About 0.6% of all pairs of compound and target were hits. A number with no mark means an inactive call.

What all share (assay): log2 fold change, soluble protein after heating vs DMSO (PISA); higher = thermal stabilisation; K562 cells, 10 uM, 30 min; active = over 0.2 and 3.5 SD of the protein, either way, in both replicates (recomputed)
Compound in assay [1]: C1=CC=C(C=C1)[C@H](COC2=CC3=C(C=C2)NC(=O)N3)NC(=O)C4=CC=CN(C4=O)CC5=CC(=C(C=C5)F)F
The essentials:
(§1)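 Quantification of soluble protein used TMTpro 16plex LC-MS/MS, with channel sums equalised. Samples were the supernatant after 21,000xg for 90 min of pooled aliquots from K562 cells (2×10^6 cells/mL) treated with 10 μM compound for 30 min, heated for 3 min over 48°C-58°C, and extracted in PBS with 0.5% NP-40 at 4°C. Values, from duplicates, describe thermal stability against control samples on a log2 fold-change scale.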

Compound in assay [2]: CC1=C(SC2=C1C(=N[C@H](C3=NN=C(N32)C)CC(=O)N)C4=CC=C(C=C4)Cl)C
In short, it runs like this: as §1

Compound in assay [3]: CC1=C2C(=CC=C1)N=C(N(C2=O)C3=CC=CC=C3C)CN4C=NC5=C(N=CN=C54)N
The essentials: as §1

Compound in assay [4]: c1ccc([C@@H]2C[C@H]2NC2CCNCC2)cc1
In short, it runs like this: as §1

Compound in assay [5]: Cc1sc2c(c1C)C(c1ccc(Cl)cc1)=N[C@@H](CC(=O)OC(C)(C)C)c1nnc(C)n1-2
In short, it runs like this:
as §1

Sequence of UniProt Q9UQC2 (Q9UQC2 whole entry, looked up): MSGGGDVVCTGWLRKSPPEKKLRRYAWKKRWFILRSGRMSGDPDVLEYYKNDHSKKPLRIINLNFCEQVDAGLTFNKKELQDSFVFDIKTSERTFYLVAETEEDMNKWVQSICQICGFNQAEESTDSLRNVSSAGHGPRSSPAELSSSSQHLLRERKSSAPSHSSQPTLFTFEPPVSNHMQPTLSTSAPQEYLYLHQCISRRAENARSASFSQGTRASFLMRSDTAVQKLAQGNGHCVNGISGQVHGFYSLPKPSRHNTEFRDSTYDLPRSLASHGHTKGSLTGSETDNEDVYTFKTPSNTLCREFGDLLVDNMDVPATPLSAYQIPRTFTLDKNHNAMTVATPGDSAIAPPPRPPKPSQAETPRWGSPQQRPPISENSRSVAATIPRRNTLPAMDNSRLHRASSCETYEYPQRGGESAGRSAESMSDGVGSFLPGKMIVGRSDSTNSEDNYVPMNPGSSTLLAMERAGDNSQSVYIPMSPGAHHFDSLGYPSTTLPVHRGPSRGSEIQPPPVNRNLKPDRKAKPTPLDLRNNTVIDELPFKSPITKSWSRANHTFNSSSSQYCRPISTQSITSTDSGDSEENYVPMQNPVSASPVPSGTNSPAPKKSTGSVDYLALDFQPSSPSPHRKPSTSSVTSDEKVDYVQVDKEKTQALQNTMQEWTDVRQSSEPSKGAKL
Sequence of UniProt Q13227 (Q13227 whole entry, looked up): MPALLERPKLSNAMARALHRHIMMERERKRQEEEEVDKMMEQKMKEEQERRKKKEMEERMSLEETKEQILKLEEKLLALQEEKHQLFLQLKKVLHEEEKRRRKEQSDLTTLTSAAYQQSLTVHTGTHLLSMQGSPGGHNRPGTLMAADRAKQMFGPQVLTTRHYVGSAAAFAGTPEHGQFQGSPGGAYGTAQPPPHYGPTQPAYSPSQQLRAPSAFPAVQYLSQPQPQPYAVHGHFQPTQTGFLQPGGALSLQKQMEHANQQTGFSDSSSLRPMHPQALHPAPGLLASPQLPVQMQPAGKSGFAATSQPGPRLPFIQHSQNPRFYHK
Sequence of UniProt Q9UJY4 (Q9UJY4 whole entry, looked up): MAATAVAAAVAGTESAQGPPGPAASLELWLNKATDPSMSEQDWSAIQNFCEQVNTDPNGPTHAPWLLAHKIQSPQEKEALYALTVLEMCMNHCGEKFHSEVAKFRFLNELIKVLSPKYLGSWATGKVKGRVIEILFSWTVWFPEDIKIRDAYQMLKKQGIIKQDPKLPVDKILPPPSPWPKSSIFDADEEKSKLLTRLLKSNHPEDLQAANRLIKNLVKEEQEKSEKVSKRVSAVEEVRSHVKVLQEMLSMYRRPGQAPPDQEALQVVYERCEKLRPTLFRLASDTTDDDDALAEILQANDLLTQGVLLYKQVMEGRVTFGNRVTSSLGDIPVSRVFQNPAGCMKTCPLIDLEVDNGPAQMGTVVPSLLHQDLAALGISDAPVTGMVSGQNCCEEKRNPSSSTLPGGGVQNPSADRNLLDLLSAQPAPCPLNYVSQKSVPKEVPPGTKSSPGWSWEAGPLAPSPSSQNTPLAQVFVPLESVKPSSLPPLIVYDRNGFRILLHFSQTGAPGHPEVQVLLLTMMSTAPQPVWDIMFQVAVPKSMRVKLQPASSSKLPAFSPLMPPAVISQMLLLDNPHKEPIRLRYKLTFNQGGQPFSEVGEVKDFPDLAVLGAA
Sequence of UniProt Q96SL8 (Q96SL8 whole entry, looked up): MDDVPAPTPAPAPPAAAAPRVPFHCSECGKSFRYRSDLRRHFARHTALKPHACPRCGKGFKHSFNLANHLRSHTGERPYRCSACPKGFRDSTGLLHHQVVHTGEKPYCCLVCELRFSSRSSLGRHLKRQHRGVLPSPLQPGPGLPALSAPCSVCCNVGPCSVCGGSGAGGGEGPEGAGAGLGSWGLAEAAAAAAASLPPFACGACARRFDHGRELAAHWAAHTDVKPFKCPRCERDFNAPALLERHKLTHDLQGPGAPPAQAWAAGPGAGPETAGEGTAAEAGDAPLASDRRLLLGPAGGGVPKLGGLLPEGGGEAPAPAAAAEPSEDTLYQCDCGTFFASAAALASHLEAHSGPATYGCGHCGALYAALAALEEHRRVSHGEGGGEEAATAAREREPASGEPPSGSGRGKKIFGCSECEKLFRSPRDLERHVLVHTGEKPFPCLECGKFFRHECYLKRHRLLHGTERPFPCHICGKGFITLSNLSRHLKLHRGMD
Sequence of UniProt O95363 (O95363 whole entry, looked up): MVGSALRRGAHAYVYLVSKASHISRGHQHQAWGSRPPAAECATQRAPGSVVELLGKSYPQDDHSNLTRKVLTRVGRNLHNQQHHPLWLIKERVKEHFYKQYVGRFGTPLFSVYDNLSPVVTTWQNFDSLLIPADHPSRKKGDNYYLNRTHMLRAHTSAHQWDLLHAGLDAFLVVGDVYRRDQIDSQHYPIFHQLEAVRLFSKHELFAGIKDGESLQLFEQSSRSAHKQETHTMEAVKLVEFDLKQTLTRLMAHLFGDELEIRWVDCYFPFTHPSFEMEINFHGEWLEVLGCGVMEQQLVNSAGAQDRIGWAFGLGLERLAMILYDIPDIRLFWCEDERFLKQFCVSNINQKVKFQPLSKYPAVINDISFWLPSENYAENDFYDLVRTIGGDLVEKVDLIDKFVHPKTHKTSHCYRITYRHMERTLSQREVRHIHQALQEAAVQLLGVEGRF
Sequence of UniProt P51570 (P51570 whole entry, looked up): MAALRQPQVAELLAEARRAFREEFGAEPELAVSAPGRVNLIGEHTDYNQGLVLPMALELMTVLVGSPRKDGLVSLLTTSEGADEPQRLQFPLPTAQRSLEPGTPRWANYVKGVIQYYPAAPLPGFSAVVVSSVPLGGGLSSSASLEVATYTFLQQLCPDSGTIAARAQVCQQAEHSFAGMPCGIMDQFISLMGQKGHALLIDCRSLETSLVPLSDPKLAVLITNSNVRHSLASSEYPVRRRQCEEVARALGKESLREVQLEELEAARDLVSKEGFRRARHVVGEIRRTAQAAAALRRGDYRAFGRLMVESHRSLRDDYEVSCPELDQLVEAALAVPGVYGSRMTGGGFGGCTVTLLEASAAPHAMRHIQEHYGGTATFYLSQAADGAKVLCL
Sequence of UniProt O15117 (O15117 whole entry, looked up): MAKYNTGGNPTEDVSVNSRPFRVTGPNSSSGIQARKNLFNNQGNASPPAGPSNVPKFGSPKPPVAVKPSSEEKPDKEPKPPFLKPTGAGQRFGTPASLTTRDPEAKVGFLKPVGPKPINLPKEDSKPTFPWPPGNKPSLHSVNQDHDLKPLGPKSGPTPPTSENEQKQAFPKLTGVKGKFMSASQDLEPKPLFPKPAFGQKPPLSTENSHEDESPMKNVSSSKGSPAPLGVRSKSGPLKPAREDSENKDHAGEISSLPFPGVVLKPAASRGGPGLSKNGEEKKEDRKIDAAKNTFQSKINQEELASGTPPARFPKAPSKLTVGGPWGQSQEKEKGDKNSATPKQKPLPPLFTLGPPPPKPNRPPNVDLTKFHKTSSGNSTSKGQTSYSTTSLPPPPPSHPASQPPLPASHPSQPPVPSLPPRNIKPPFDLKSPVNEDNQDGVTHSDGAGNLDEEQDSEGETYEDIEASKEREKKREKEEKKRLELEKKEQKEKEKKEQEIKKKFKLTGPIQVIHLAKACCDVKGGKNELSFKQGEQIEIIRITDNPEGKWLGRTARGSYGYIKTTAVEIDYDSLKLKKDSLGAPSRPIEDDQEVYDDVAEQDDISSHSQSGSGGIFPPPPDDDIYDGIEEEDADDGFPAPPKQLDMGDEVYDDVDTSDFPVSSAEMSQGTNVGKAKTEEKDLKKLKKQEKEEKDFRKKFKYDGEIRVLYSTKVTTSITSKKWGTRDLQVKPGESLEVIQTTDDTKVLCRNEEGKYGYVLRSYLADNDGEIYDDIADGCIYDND
Sequence of UniProt Q7Z4Q2 (Q7Z4Q2 whole entry, looked up): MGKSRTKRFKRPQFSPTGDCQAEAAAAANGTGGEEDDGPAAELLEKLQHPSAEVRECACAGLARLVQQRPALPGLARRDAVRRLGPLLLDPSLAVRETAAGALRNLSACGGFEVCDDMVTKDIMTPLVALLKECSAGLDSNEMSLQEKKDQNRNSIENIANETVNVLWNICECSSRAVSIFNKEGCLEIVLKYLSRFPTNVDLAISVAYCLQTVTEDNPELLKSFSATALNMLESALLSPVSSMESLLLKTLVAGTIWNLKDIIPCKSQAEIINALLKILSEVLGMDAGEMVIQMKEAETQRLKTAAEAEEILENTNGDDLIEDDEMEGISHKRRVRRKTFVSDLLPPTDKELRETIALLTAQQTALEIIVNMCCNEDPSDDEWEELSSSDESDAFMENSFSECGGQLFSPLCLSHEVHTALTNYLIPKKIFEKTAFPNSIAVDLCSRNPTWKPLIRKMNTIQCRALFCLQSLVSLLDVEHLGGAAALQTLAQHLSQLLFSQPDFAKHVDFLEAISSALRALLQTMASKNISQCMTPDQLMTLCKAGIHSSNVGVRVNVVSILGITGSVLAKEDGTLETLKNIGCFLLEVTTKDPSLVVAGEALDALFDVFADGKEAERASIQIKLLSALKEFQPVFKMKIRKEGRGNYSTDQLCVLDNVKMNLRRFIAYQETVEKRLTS
Sequence of UniProt Q92769 (Q92769 whole entry, looked up): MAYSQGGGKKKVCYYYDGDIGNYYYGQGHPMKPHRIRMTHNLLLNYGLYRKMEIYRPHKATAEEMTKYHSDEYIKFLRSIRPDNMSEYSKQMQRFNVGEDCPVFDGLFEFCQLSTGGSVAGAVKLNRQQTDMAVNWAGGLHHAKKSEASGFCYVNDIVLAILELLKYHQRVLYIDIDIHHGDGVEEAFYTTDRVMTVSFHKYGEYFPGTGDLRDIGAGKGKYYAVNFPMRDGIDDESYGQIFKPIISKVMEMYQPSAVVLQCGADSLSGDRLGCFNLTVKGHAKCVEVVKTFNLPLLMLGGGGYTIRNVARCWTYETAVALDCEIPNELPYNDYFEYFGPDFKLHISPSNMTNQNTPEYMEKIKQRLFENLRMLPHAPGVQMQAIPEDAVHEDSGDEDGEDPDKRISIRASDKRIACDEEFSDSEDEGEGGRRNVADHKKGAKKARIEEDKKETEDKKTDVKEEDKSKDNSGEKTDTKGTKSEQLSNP

As for GSE1 (UniProt Q14687), the log2 fold change was -0.151 in assay [1], 0.029 in assay [2], 0.008 in assay [3] and 1.45 (active) in assay [4].
For the target GPS2 (UniProt Q13227), the figures for the log2 fold change in assay [1], in assay [3] and in assay [5] were 0.015, 0 and 0.039, respectively.
As to GAK (UniProt O14976), the log2 fold change in assay [2] was 0.095; in assay [3], -0.032; in assay [5] it was 0.078; in assay [4] it was -0.209.
Turning to FIZ1 (UniProt Q96SL8), the results for the log2 fold change in assay [2], in assay [3] and in assay [4] were -0.297, -0.097 and 0.044, respectively.
As for FARS2 (UniProt O95363), the log2 fold change was -0.021 in assay [1]; 0.022 in assay [2]; 0.006 in assay [3]; 0.069 in assay [5]; -0.018 in assay [4].
For the target FCF1 (UniProt Q9Y324), the log2 fold change in assay [3] is -0.362; in assay [5] it was 0.248.
As to FCHO1 (UniProt O14526), the log2 fold change in assay [2] is 0.013; in assay [3] it was 0.125; in assay [5], 0.022; in assay [4], -0.065.
On to GLRX3 (UniProt O76003), for which the log2 fold change in assay [1] is 0.04; in assay [2] it was 0.072; in assay [3] it was 0.072; in assay [5] it was -0.033; in assay [4], -0.018.
For the target HNRNPUL1 (UniProt M0R247), the results for the log2 fold change in assay [2], in assay [5] and in assay [4] were 0.079, 0.204 and 0.122, respectively.
FYB1 isoform 3 (UniProt O15117): the log2 fold change in assay [1] was -0.09; in assay [3], 0.005; in assay [5], -0.017.
For FMR1 (UniProt Q06787), the log2 fold change in assay [2] was -0.237; in assay [4], -0.038.
Consider GPX4 (UniProt P36969), for which the log2 fold change in assay [1] was 0.029; in assay [2], 0.001; in assay [3] it was 0.017; in assay [5], -0.064; in assay [4], 0.028.
As for GREB1 (UniProt Q4ZG55), the log2 fold change in assay [2] is 0.095; in assay [3], 0.175; in assay [5], 0.037; in assay [4], -0.1.
Turning to FHOD1 (UniProt Q9Y613), the log2 fold change in assay [1] is -0.033; in assay [2], -0.065; in assay [3], 0.086; in assay [4], -0.034.
As to GEMIN2 (UniProt O14893), the log2 fold change in assay [1] is 0.044; in assay [2], 0.013; in assay [3], -0.049; in assay [4], 0.025.
Regarding GTF2H3 (UniProt Q13889), the log2 fold change is 0.062 in assay [1]; 0.065 in assay [2]; 0.099 in assay [3]; 0.048 in assay [5]; 0.017 in assay [4].
As to IGF2 isoform 3 (UniProt P01344), the log2 fold change in assay [3] was 0.077.
Turning to IDH3A isoform 2 (UniProt P50213), the log2 fold change was 0.118 in assay [1], 0.251 in assay [2], -0.069 in assay [5] and -0.059 in assay [4].
As for GOLGA6B (UniProt A6NDN3), the log2 fold change in assay [1] was 0.043; in assay [3] it was 0.19.
Take HNRNPK isoform 3 (UniProt P61978): the values for the log2 fold change in assay [1], in assay [3] and in assay [5] were 0.014, 0.074 and 0.061, respectively.
HEATR5B (UniProt Q9P2D3): the log2 fold change in assay [1] is -0.029; in assay [2], -0.015; in assay [3] it was 0.052; in assay [5], -0.071; in assay [4], 0.016.
Take FUCA2 (UniProt Q9BTY2): the log2 fold change is 0.055 in assay [1]; -0.004 in assay [2]; 0.005 in assay [3]; 0.034 in assay [5]; 0.006 in assay [4].
As for ICMT (UniProt O60725), the log2 fold change in assay [1] was 0.047; in assay [3], 0.115; in assay [5] it was 0.07.
Turning to HDAC2 (UniProt Q92769), the log2 fold change was 0.022 in assay [1]; 0.042 in assay [2]; 0.08 in assay [3]; -0.002 in assay [5]; 0.111 in assay [4].
Consider GAB2 (UniProt Q9UQC2), for which the log2 fold change was 0.153 in assay [2], -0.059 in assay [3], 0.396 in assay [5] and -0.034 in assay [4].
Regarding FOXO3 (UniProt O43524), the log2 fold change in assay [2] is 0.065; in assay [3], 0.012; in assay [5] it was 0.125; in assay [4], -0.039.
For GALK1 isoform 2 (UniProt P51570), the log2 fold change is -0.02 in assay [1]; 0.016 in assay [2]; -0.065 in assay [3]; -0.024 in assay [5]; -0.007 in assay [4].
Consider GGA2 (UniProt Q9UJY4), for which the log2 fold change in assay [1] was -0.023; in assay [2], 0.014; in assay [3], -0.035; in assay [5], 0.041; in assay [4] it was -0.047.
For the target HEATR3 (UniProt Q7Z4Q2), the log2 fold change in assay [1] is -0.073; in assay [2], -0.014; in assay [3], 0.026; in assay [5] it was 0.004; in assay [4], -0.04.
In the case of HADHB (UniProt P55084), the log2 fold change in assay [1] is -0.238; in assay [2], 0.235; in assay [3], 0.2; in assay [5], 0.363; in assay [4] it was -0.085.
Turning to HS1BP3 (UniProt Q53T59), the log2 fold change in assay [1] was -0.046; in assay [2], 0.087; in assay [3] it was -0.001; in assay [4], -0.203.
Consider GLCCI1 (UniProt Q86VQ1), for which the log2 fold change was -0.088 in assay [1]; -0.041 in assay [2]; 0.137 in assay [3]; 0.013 in assay [5]; -0.075 in assay [4].
GNAI3 (UniProt P08754): the log2 fold change in assay [1] is -0.005; in assay [2] it was 0.019; in assay [3], 0.011; in assay [5], -0.154; in assay [4], -0.032.
